# Abeta rescue: qHTS for compounds that reverse cellular toxicity of Amyloid beta (A-beta) peptide in yeast: Primary Screen; yeast expressing A-beta42, growth rescue, OD600, 48 h; response scale: 0% DMSO, 100% iron-clioquinol control; Potency, µM (series often up to 46.1 µM), most hits filed as activators; 410,000 compounds, 0.063% hits; AID 1347071, 2019; also: nearly all actives have a fitted effect of over 55% in size
#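 Yeast growth medium received pinned compounds, then yeast cells expressing toxic A-beta were added; plates incubated at 30 C for 48 hr. Growth read as absorbance at 600 nm, normalized to DMSO and equimolar FeCl3 plus clioquinol controls.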
# FUS yeast rescue: qHTS for Suppressors of FUS Proteinopathy: Primary screen using FUS-linked yeast assay. S. cerevisiae FUS-expressing, growth rescue, OD600, 24 h. Potency, µM (top dose mostly 76.6 µM), most hits filed as activators. 390,000 compounds, 0.24% hits. AID 1347120, 2019;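 also: plate controls were DMSO vehicle for no effect and reference control for full effect; nearly all actives have a fitted effect of over 55% in size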
#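 Toxicity suppression screen in FUS-yeast. Cells induced with 2% galactose, starting OD 0.005, treated 24hr at 30C with compounds at multiple final concentrations; growth by OD600.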
# Vif-A3G inh: qHTS for Inhibitors of Vif-A3G Interactions: qHTS. DNA dC->dU-editing enzyme APOBEC-3G (Homo sapiens), Q9HC16. AID 602310, 2012. HeLa A3G-eYFP + Vif (tagged APOBEC3G with the HIV-1 protein that degrades it), YFP fluorescence, overnight. Potency, µM (series often up to 46.1 µM), for inactives: at the top dose activity, negative = active, hits mostly inhibitors. 410,000 compounds, 0.076% hits; also: % is scaled to controls: 0 for no effect and ±100 for the full control effect; nearly all actives have a fitted effect of over 60% in size
# Target sequence (Q9HC16 whole entry, looked up): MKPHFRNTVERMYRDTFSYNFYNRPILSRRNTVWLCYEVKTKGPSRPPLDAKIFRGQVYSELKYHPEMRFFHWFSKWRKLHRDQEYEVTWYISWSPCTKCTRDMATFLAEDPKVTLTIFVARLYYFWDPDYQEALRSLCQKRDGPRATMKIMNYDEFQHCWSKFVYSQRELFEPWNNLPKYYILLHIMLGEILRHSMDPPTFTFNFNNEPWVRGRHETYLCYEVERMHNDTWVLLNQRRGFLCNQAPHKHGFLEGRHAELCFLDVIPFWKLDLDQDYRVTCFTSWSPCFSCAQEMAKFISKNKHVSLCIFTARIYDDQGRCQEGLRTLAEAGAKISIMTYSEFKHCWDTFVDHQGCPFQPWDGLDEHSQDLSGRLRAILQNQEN
#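 HeLa cells stably expressing Vif and C-terminally eYFP-tagged A3G, seeded overnight at 37 deg C, then exposed to compound by pintool overnight at 37 deg C. Rise in yellow fluorescence (Ex 488/Em 500-530, Acumen) marks blocked Vif-driven A3G degradation.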
# GRP78 ERSR act: qHTS for Inducers of the Endoplasmic Reticulum Stress Response (ERSR) in Human Glioma: qHTS; Potency, µM, for the others: at the highest dose activation, hits mostly activators; AID 602332, 2012; U87-MG GRP78 promoter luciferase reporter, 16 h; 420,000 compounds, 0.02% hits; also: series mostly up to about 76 µM; % of control where 0% means no effect; nearly all actives have a fitted effect of over 35% in size
#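 Stably transfected U87-MG glioma cells carrying a GRP78-based luciferase sensor; 16 h compound incubation. Luminescence end-point read 10 min after Bright-Glo addition at room temperature.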
# PINK1 modulator: A Quantitative High throughput Screen to Identify Chemical Modulators of PINK1 Expression; AID 624263, 2012; Potency, µM (highest dose often 76.6 µM), without a hit: top-dose activation (PINK1 increase), hits mostly activators; PINK1 immunofluorescence, high-content cytometry, 24 h; 410,000 compounds, 0.2% hits; active = well fitted activation curve with a large enough effect; inconclusive = small, poorly fitted or top-dose-only effect; cell line not stated here; also: % of control where 0% means no effect; nearly all actives have a fitted effect of over 65% in size
#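 Stable cell line, 250 cells/well, 12 h attachment; compounds pinned at 5 concentrations, 24 h; CCCP control. Fixed with nuclear dye, primary antibodies 12 h at 10 degrees C, secondary plus cell stain; laser-scanning cytometer read.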
# Vif-APOBEC3F blk: qHTS for Inhibitors of Vif-A3F Interactions: qHTS. HeLa A3F-eYFP + Vif (tagged APOBEC3F with the HIV-1 protein that degrades it), YFP fluorescence increase. Potency, µM (top dose mostly 46.1 µM), inactives show at the highest dose activity, negative = active. 390,000 compounds, 0.2% hits. AID 602313, 2012; also: % of control where 0% means no effect; nearly all actives have a fitted effect of over 65% in size
#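 Fluorescence increase (Ex 488/Em 500-530) after overnight compound treatment at 37 deg C flags inhibition of Vif-driven A3F-eYFP loss in stable HeLa A3F-eYFP/Vif cells seeded overnight beforehand.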
# Active calls of the source: *; i = inactive; ? = inconclusive; · = not tested or not shown; [ ] = dose if it differs, or a comment. Hits are enriched below; roughly 0.69% of the tested compounds scored in any of these assays. Unless noted, calls follow the shape of the dose curve; as a rule, active = well fitted curve in the direction sought with a large enough effect; inconclusive = small, poorly fitted or top-dose-only effect, or another doubt; inactive = no such curve, though single readings can be large; an effect the other way counts as inactive or inconclusive. Potency is read from the fitted curve at half-maximal effect.
SMILES,Abeta rescue,FUS yeast rescue,Vif-A3G inh,GRP78 ERSR act,PINK1 modulator,Vif-APOBEC3F blk
O=C(CNc1ccc(C(F)(F)F)cc1)Nc1cccc(S(=O)(=O)N2CCCCC2)c1,i,i,-18%,0%,45µM*,-14%
CN(C)c1ccc(/C=C/c2ccnc3ccccc23)cc1O,·,·,11µM*,-2%,3%,·
FC(F)(F)Oc1ccc(NC(=S)Nc2ccc(OC(F)(F)F)cc2)cc1,?,i,4%,-4%,16µM*,3%
CC[C@@H](C)[C@H]1O[C@]2(CC[C@H]1C)C[C@@H]1C[C@@H](CC=C(C)[C@@H](O[C@H]3C[C@H](OC)[C@@H](O[C@H]4C[C@H](OC)[C@@H](O)[C@H](C)O4)[C@H](C)O3)[C@@H](C)C=CC=C3CO[C@@H]4[C@H](O)C(C)=C[C@@H](C(=O)O1)[C@]34O)O2,·,·,·,-12%,·,·
Cn1c(/C=C/c2ccc([N+](=O)[O-])o2)nc2ccccc2c1=O,i,i,2.8µM*,-9%,7%,11µM*
CCN(CC)c1ccc(/C=N/NC(=O)Cc2nnc(NC(=O)Nc3ccccc3)s2)cc1,i,18µM*,-16%,7%,0%,-26%
Cc1ccc(CN2CCOc3ccc(CN4CCC(Oc5cccnc5)CC4)cc3C2)o1,·,·,·,-4%,-1%,·
O=C(COc1ccc(Cl)cc1)c1ccc(O)cc1O,i,i,-2%,3%,0%,1%
Cc1cc(=O)c(C(=O)N(C)CCc2ccccn2)c2n1-c1ccccc1SC(c1ccsc1)C2 (stereo not given),·,·,·,-4%,0%,·
COc1ccc(/C=C/C(=O)Nc2ccc(OC)cc2[N+](=O)[O-])cc1,i,·,-28%,-5%,45µM*,?
COc1ccc(/C=C/C(=O)NC(=S)NNC(=O)c2ccco2)cc1,7.1µM*,i,-29%,0%,4%,1%
CCOc1ccc(CNC(=O)c2cc3cc(S(=O)(=O)N4CCCCC4)ccc3n2C)cc1,i,?,2%,-4%,3%,2%
C[C@@H]1CN([C@@H](C)CO)C(=O)Cc2cc(NC(=O)Nc3ccc(C(F)(F)F)cc3)ccc2O[C@@H]1CN(C)S(=O)(=O)c1ccc(Cl)cc1,i,18µM*,-13%,-3%,15%,-2%
COc1ccccc1-n1c(=O)c(C#N)c(-c2ccc([N+](=O)[O-])cc2)c2cc(C(=O)c3cc(F)ccc3O)cnc21,i,i,-2%,-3%,2%,-12%
CC(/C=C/c1ccc(N(C)C)cc1)=N\N=C(/N)SC1CC(=O)N(c2ccc(C(=O)O)cc2)C1=O (stereo not given),i,i,-15%,-4%,?,25µM*
COc1ccc(-n2nc3c(N4CCCC(C(=O)NCCc5ccccc5C)C4)nnc(C)c3c2C)cc1 (stereo not given),i,i,?,-8%,-1%,22µM*
COc1ccc(-c2nn(-c3ccccc3)cc2/C=C/C(=O)N(C)CC(=O)Nc2cccc(F)c2)cc1OC,i,?,-9%,-2%,2%,-4%
O=C(NCC1Cc2cc(-c3cnc4ccccc4c3)cc(F)c2O1)c1cnsn1 (stereo not given),·,·,·,5%,9%,·
Cc1ccc(C(=O)NCc2ccco2)cc1[N+](=O)[O-],i,i,-1%,18%,0%,-12%
CCc1nc2sc3ccccc3c(=O)c2c(=O)n1Cc1ccco1,i,32µM*,-8%,0%,1%,-10%
Cc1ccc2c(c1)N(C(=O)CCC(=O)N1CCN(c3ccccn3)CC1)CCO2,i,i,0%,-1%,0%,-5%
COc1ccc(CCN(C)C(=O)c2cnn(-c3nccc(-c4ccc(C)o4)n3)c2C)cc1OC,·,·,·,-4%,-1%,·
C/C(=N/NC(N)=S)c1ccc(Br)s1,?,i,13%,-4%,-1%,11µM*
O=C(CCc1nc2ccccc2s1)NCc1ccccc1F,20µM*,i,-6%,-2%,2%,3%
CCOC(=O)c1cc2c(=O)n3cccc(C)c3nc2n(Cc2ccco2)c1=NC(=O)c1cccnc1,i,?,-1%,-4%,8%,-7%
SMILES,Abeta rescue,FUS yeast rescue,Vif-A3G inh,GRP78 ERSR act,PINK1 modulator,Vif-APOBEC3F blk
O=C(Nc1ccc(Cl)cc1)Nc1ccon1,i,i,20µM*,0%,3%,1%
Cc1oc(-c2ccc(C(=O)N(C)Cc3ccccc3)cc2)nc1CN1CCc2ccccc21,i,20µM*,5%,-1%,2%,5%
COc1cccc(N2CC(O)=C(c3nc4ccccc4s3)C2=N)c1,i,i,?,4%,23%,-17%
CCN(CC)c1ccc2nc3ccc(N)cc3[n+](-c3ccccc3)c2c1,i,·,7%,-11%,10µM*,2%
O=C(Nc1ccc(OC(F)(F)F)cc1)Nc1cccc([N+](=O)[O-])c1,i,i,-16%,2%,?,-17%
CNc1ccccc1C(C)(C)c1cc(-c2cccc([N+](=O)[O-])c2)no1,11µM*,i,3%,-7%,2%,9%
COCCN(C)C(=O)c1cnn(-c2ncc3c(n2)-c2ccccc2CC3)c1C,·,·,·,1%,1%,·
Cc1nc(CC(=O)N2CCC(n3c(C4CCC4)nc4cccnc43)CC2)cs1,·,·,·,-4%,0%,·
C/C(=N/NC(=O)c1ccncc1)c1cc2ccc(O)cc2oc1=O,i,·,-7%,3%,0%,-13%
O=C(CN1Cc2ccccc2OC(c2ccccc2)C1)NCc1cccnc1 (stereo not given),·,·,·,0%,0%,·
COC(=O)c1cc(CNC(=O)c2ccc3ccccc3n2)cc(NC(=O)c2cccc(OC)c2)c1,·,·,·,-3%,-1%,·
Cc1cccc(CNC(=O)c2cnn(-c3nccc(-c4cc(C)sc4C)n3)c2C)n1,·,·,·,-4%,7%,·
CC[C@H](C)[C@H]1O[C@]2(CC[C@@H]1C)C[C@@H]1C[C@@H](CC=C(C)[C@@H](O[C@H]3C[C@H](OC)[C@@H](O[C@H]4C[C@H](OC)[C@@H](O)[C@H](C)O4)[C@H](C)O3)[C@@H](C)C=CC=C3CO[C@@H]4[C@H](O)C(C)=C[C@@H](C(=O)O1)[C@]34O)O2,i,7.1µM*,-17%,-1%,1%,?
O=C(c1cccnc1)C1CCCN(Cc2ccc3c(c2)CN(C(=O)c2cccc(Cl)c2)CCO3)C1 (stereo not given),·,·,·,0%,2%,·
COC(=O)C1CCN(Cc2ccc3c(c2)CN(C(=O)c2ccnn2C)CCO3)CC1,·,·,·,-3%,0%,·
CSc1nsc(/C=C/Nc2ccc(C)c(C)c2)c1C#N,i,i,-31%,3%,3%,?

# Source: PubChem BioAssay
